In PubChem BioAssay (NCI):
This is part of a sample that, as a whole, favours compounds with a hit. Of some 83,000 tested, about 20% had one in any assay.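 For each line, cells grew in 96-well plates with the test compound present at a single concentration for 48 hours.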 The source made the active and inactive calls. The calls were made as follows: active = growth percent below 10; inactive = the rest.

Key:
Assay in all cases: NCI-60 one-dose screen, 48 h (100 = growth as untreated, 0 = no growth, -100 = all killed)
Conditions in all cases: 10 µM unless noted
K-562 leukemia = tested on: K-562 leukemia
MDA-MB-231 breast = tested on: MDA-MB-231 breast
RXF 393 renal = tested on: RXF 393 renal
SF-268 CNS = tested on: SF-268 CNS
SF-295 CNS = tested on: SF-295 CNS
SF-539 CNS = tested on: SF-539 CNS
UACC-257 melanoma = tested on: UACC-257 melanoma
M14 melanoma = tested on: M14 melanoma
HCT-15 colon = tested on: HCT-15 colon
MALME-3M melanoma = tested on: MALME-3M melanoma

Measured: growth

COc1ccc(COC(C)=O)cc1
inactive: K-562 leukemia 103% | MDA-MB-231 breast 125% | RXF 393 renal 108% | SF-268 CNS 101% | SF-295 CNS 116% | SF-539 CNS 107% | UACC-257 melanoma 109% | M14 melanoma 108% | HCT-15 colon 97.6%

CN1CCCC1c1cccnc1 (configuration not stated)
inactive: K-562 leukemia 106% | MALME-3M melanoma 128% | MDA-MB-231 breast 97.3% | SF-268 CNS 111% | SF-295 CNS 124% | SF-539 CNS 85.2% | HCT-15 colon 100%

CCCCCCCC/C=C\CCCCCCCCOc1ccccc1CC(=O)NCC[N+]1(C)CCCC1
inactive: K-562 leukemia 41.7% | MALME-3M melanoma 88.3% | MDA-MB-231 breast 83.9% | SF-268 CNS 69.1% | SF-295 CNS 98.2% | SF-539 CNS 99% | UACC-257 melanoma 88.4% | HCT-15 colon 104%

O=C1CC(=O)N(c2ccccc2)O1
inactive: K-562 leukemia 111% | MDA-MB-231 breast 87.6% | RXF 393 renal 109% | SF-268 CNS 109% | SF-295 CNS 101% | SF-539 CNS 93.6% | UACC-257 melanoma 106% | M14 melanoma 99.9% | HCT-15 colon 102%

CCN(CC)CCOc1ccc(C2=C(c3ccccc3)CCc3cc(OC)ccc32)cc1
active: K-562 leukemia -31% | MALME-3M melanoma -91.4% | MDA-MB-231 breast -2.94% | SF-295 CNS -72.7% | SF-539 CNS -17.4% | M14 melanoma -63.6% | HCT-15 colon 6.79%
inactive: SF-268 CNS 33.1%

CCN(CC)CCCNCCCNc1cc(OC)cc2cccnc12
inactive: K-562 leukemia 89.9% | MALME-3M melanoma 108% | RXF 393 renal 70.6% | SF-268 CNS 90.3% | SF-295 CNS 99.2% | SF-539 CNS 84.6% | UACC-257 melanoma 107% | M14 melanoma 102% | HCT-15 colon 83.9%

CCOC(=O)c1c(C)c(C(=O)OCC)n(C)c1C
inactive: K-562 leukemia 103% | MALME-3M melanoma 112% | MDA-MB-231 breast 85.6% | SF-268 CNS 93.9% | SF-295 CNS 87.1% | SF-539 CNS 101% | UACC-257 melanoma 134% | HCT-15 colon 102%

Clc1ccc(-c2nc(-c3cccs3)no2)c(Cl)c1
inactive: K-562 leukemia 96.1% | MALME-3M melanoma 103% | RXF 393 renal 107% | SF-268 CNS 99.2% | SF-295 CNS 107% | SF-539 CNS 108% | UACC-257 melanoma 76.2% | M14 melanoma 100% | HCT-15 colon 73.5%

COc1ccc(-c2cc(Cc3cccs3)c(=O)n(Cn3cncn3)n2)cc1
inactive: K-562 leukemia 98.3% | MDA-MB-231 breast 87.5% | RXF 393 renal 110% | SF-268 CNS 110% | SF-295 CNS 98.9% | SF-539 CNS 101% | UACC-257 melanoma 105% | M14 melanoma 107% | HCT-15 colon 101%

CC1=CSC2=NCCN12
inactive: K-562 leukemia 101% | MDA-MB-231 breast 122% | RXF 393 renal 121% | SF-268 CNS 102% | SF-295 CNS 132% | SF-539 CNS 95.8% | UACC-257 melanoma 116% | M14 melanoma 108% | HCT-15 colon 109%

CC(C)COCC(CN(Cc1ccccc1)c1ccccc1)N1CCCC1 (configuration not stated)
inactive: K-562 leukemia 31.3% | MALME-3M melanoma 84.3% | MDA-MB-231 breast 29.5% | SF-268 CNS 71.5% | SF-295 CNS 63.6% | SF-539 CNS 78.5% | M14 melanoma 51.9% | HCT-15 colon 55.7%

O=C(O)C(=O)O
inactive: K-562 leukemia 116% | MALME-3M melanoma 108% | MDA-MB-231 breast 102% | SF-268 CNS 108% | SF-295 CNS 110% | SF-539 CNS 94.8% | M14 melanoma 109% | HCT-15 colon 95%

O=[N+]([O-])c1ccc(N/N=C/c2c(O)ccc3ccccc23)nc1
inactive: K-562 leukemia 31.7% | MDA-MB-231 breast 47.5% | RXF 393 renal 67.1% | SF-268 CNS 45.8% | SF-295 CNS 25.1% | SF-539 CNS 46% | UACC-257 melanoma 29.5% | M14 melanoma 65.3% | HCT-15 colon 24.5%

CCCCCCCCCCCCCCCCN=C(CC(=O)O)C(=O)O
inactive: K-562 leukemia 80.6% | MALME-3M melanoma 111% | RXF 393 renal 101% | SF-268 CNS 103% | SF-295 CNS 103% | SF-539 CNS 125% | UACC-257 melanoma 114% | M14 melanoma 95.8% | HCT-15 colon 102%

O=c1[nH]c(=O)n(C2CC(O)C(CO)O2)cc1C(F)(F)F (configuration not stated)
active: SF-295 CNS 6.84% | SF-539 CNS 8.46%
inactive: K-562 leukemia 62.4% | MALME-3M melanoma 51.4% | MDA-MB-231 breast 102% | SF-268 CNS 30.7% | M14 melanoma 15.8% | HCT-15 colon 73.9%

CCC(C)(C)C(=O)O[C@H]1C[C@@H](C)C=C2C=C[C@H](C)[C@H](CC[C@@H]3C[C@@H](O)CC(=O)O3)[C@H]21
inactive: K-562 leukemia 63.3% | MALME-3M melanoma 94.1% | RXF 393 renal 36.1% | SF-268 CNS 33.2% | SF-295 CNS 11.7% | SF-539 CNS 90.7% | UACC-257 melanoma 86.7% | M14 melanoma 59.3% | HCT-15 colon 54.7%

CCCCCCC(C)(O)c1ccccc1 (configuration not stated)
inactive: K-562 leukemia 101% | MDA-MB-231 breast 109% | RXF 393 renal 124% | SF-268 CNS 107% | SF-295 CNS 125% | SF-539 CNS 110% | UACC-257 melanoma 115% | M14 melanoma 105% | HCT-15 colon 110%

Clc1ccccc1[C@@H]1C[C@@H]2Cc3cc(Br)c4ccccc4c3N1O2
inactive: K-562 leukemia 10% | MDA-MB-231 breast 39% | RXF 393 renal 39.3% | SF-268 CNS 46.1% | SF-295 CNS 24.6% | UACC-257 melanoma 47.4% | M14 melanoma 20.8% | HCT-15 colon 35.7%
active: SF-539 CNS 6.71%

O=C(Nc1nc2ccccc2s1)c1cc(-c2ccc(F)cc2)n2nc(-c3ccccc3)cc2n1
inactive: K-562 leukemia 59.1% | MDA-MB-231 breast 64.6% | RXF 393 renal 121% | SF-295 CNS 40.3% | SF-539 CNS 63.8% | UACC-257 melanoma 69% | M14 melanoma 79.2% | HCT-15 colon 53.7%

COc1ccc(/C=C(\C#N)c2ccccc2)cc1
inactive: K-562 leukemia 28.8% | MDA-MB-231 breast 78.4% | SF-268 CNS 95.2% | SF-295 CNS 94.7% | SF-539 CNS 87.3% | UACC-257 melanoma 85.9% | M14 melanoma 88.7% | HCT-15 colon 59.5%

C=C(C)[C@H]1CC/C(C)=C/CC[C@]2(C)O[C@H]2CC/C(C=O)=C\C1O (some centres not stated)
inactive: K-562 leukemia 124% | MDA-MB-231 breast 92.4% | RXF 393 renal 111% | SF-268 CNS 106% | SF-539 CNS 106% | UACC-257 melanoma 154% | M14 melanoma 115% | HCT-15 colon 118%

COC(=O)CCC1=C(C)C(C)=N/C1=C\c1[nH]c(-c2ccc[nH]2)cc1OC
inactive: RXF 393 renal 23.3% | SF-268 CNS 25.3%
active: K-562 leukemia -16.4% | MDA-MB-231 breast -33.4% | SF-295 CNS -44.6% | SF-539 CNS -9.38% | UACC-257 melanoma -1.25% | HCT-15 colon -2.64%

CNc1ccc(CSc2ccc(Cl)cc2)cc1
inactive: K-562 leukemia 82% | MDA-MB-231 breast 103% | RXF 393 renal 111% | SF-268 CNS 96.3% | SF-539 CNS 98.2% | UACC-257 melanoma 97.4% | M14 melanoma 103% | HCT-15 colon 94.8%

COc1cc2c(-c3nc4cc(Cl)c(F)cc4s3)cc(=O)oc2c(C)c1OC
active: K-562 leukemia -22.6% | MDA-MB-231 breast -50.4% | SF-268 CNS -63.5% | SF-295 CNS -81.5% | SF-539 CNS -89% | UACC-257 melanoma -77.6% | M14 melanoma -35.2% | HCT-15 colon -39.1%

COc1cc(C2=NN(C(C)=O)C(c3ccc(OC(C)=O)cc3OC(C)=O)O2)c(OC(C)=O)c2ccccc12 (configuration not stated)
inactive: MDA-MB-231 breast 34.2% | SF-268 CNS 19.7% | SF-295 CNS 22.2% | HCT-15 colon 32.8%
active: K-562 leukemia 6.47% | SF-539 CNS 7.95% | UACC-257 melanoma -8.85% | M14 melanoma 5.99%

COC(=O)CCC1=C(CC(=O)OC)C(C)=N/C1=C\c1[nH]c(-c2ccc[nH]2)cc1OC
active: K-562 leukemia -3.71% | MDA-MB-231 breast -12.2% | HCT-15 colon 8.89%
inactive: RXF 393 renal 52.8% | SF-268 CNS 44.8% | SF-295 CNS 39.3% | SF-539 CNS 38.8% | UACC-257 melanoma 32.5% | M14 melanoma 17.2%

CC(C)(C)c1ccc(S(=O)(=O)O)s1
inactive: K-562 leukemia 77% | MDA-MB-231 breast 93.1% | RXF 393 renal 105% | SF-268 CNS 102% | SF-539 CNS 99.3% | UACC-257 melanoma 117% | M14 melanoma 107% | HCT-15 colon 107%

O=C(Nc1nc(-c2ccc(Cl)cc2)cs1)c1cc(O)c(O)c(O)c1
inactive: MDA-MB-231 breast 36% | SF-268 CNS 26.7% | SF-295 CNS 31.2% | UACC-257 melanoma 42.7% | M14 melanoma 23.2% | HCT-15 colon 18.8%
active: K-562 leukemia 7.99% | SF-539 CNS 5.36%

COc1cc(/C=C/C(=O)c2c(-c3ccc(Cl)cc3)nc3sc(C)nn23)cc(OC)c1OC
inactive: K-562 leukemia 31.1% | MDA-MB-231 breast 72.2% | SF-268 CNS 88.6% | SF-295 CNS 76.2% | SF-539 CNS 95.8% | UACC-257 melanoma 81.9% | M14 melanoma 75.8% | HCT-15 colon 60.2%

COc1ccc2[nH]cc(/C=C3/C(=O)Nc4ccc(F)cc43)c2c1
inactive: K-562 leukemia 72.1% | MDA-MB-231 breast 87.6% | RXF 393 renal 91.5% | SF-295 CNS 95.6% | SF-539 CNS 99.4% | UACC-257 melanoma 99.8% | M14 melanoma 98.2% | HCT-15 colon 75.6%

CCOC(=O)/C(=C/c1ccccc1)C(=O)c1ccccc1
inactive: K-562 leukemia 38.9% | MDA-MB-231 breast 81.4% | SF-268 CNS 62% | SF-295 CNS 83% | SF-539 CNS 84.4% | UACC-257 melanoma 64.1% | M14 melanoma 66.1% | HCT-15 colon 51.9%

C=C(C)[C@H]1CC/C(C)=C/CC[C@]2(C)O[C@H]2CC/C(COC(C)=O)=C\C1=O
inactive: K-562 leukemia 95.8% | MDA-MB-231 breast 98.4% | RXF 393 renal 105% | SF-268 CNS 115% | SF-539 CNS 117% | UACC-257 melanoma 128% | M14 melanoma 105% | HCT-15 colon 109%
